# Test results taken from PubChem BioAssay (NCI).
# The panel holds about 83,000 compounds, 20% with a hit somewhere; the sample as a whole holds those more often.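 Method: cells in 96-well plates; compound added at one concentration; 48 h incubation; percent growth measured; values under 10 scored active.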 A number with no mark means an inactive call. The source made the active and inactive calls.
# Test system: EKVX NSCLC
# Experiment: NCI-60 one-dose screen, 48 h (100 = growth as untreated, 0 = no growth, -100 = all killed)
# Conditions: 10 µM unless noted
row,SMILES,growth
1,Nc1cc2ccccc2c(=O)n1NC(=O)c1ccc(I)cc1,94.2%
2,CC(=O)Nc1cccc(Nc2nc(N[C@H]3CCCc4ccccc43)c3ccccc3n2)c1,98.7%
3,CCN(CC)C(=O)N/C(N)=N/c1nc2ccccc2s1,15.3%
4,O=C(O)c1cccc(-c2ccc(/C=N/NC(=O)c3[nH]c4ccc(Br)cc4c3-c3ccccc3)o2)c1,86.3%
5,NS(=O)(=O)c1ccc(-n2cc(-c3cccc(NC(=O)c4cc(C(F)(F)F)cc(C(F)(F)F)c4)c3)nn2)cc1,63.8%
6,C[C@H](Nc1nc(NCCc2ccccc2)nc2ccccc12)c1ccccc1,-86.2% (active)
7,C(=C\c1cc(/C=C/c2ccccc2)c2ccccc2n1)/c1ccccc1,100%
8,C=C1CC[C@@H]2[C@]3(C)COC(c4cn(-c5ccccc5)nc4-c4ccccc4)O[C@@H]3CC[C@@]2(C)[C@@H]1C/C=C1/C(=O)OC[C@H]1O (stereo partly drawn),-63.5% (active)
9,N#Cc1c(-c2cccc3ccccc23)cc(-c2cccc(OCC(=O)O)c2)[nH]c1=O,93.5%
10,O=C(/C=C/c1cccc(OCc2ccc(F)cc2)c1)c1nc2ccccc2[nH]1,38%
11,CCOC(=O)C1=C(N)N(c2ccccc2)C2=C(C(=O)CC(C)(C)C2)C1c1cccc(Cl)c1Cl (stereo not drawn),57.5%
12,CC(C)c1ccc2c(N)c(C(=O)Nc3ccc(C(F)(F)F)cn3)sc2n1,26.4%
13,COc1ccc2cc([C@H](C)C(=O)N/N=C/c3ccc(Br)cc3)ccc2c1,94.2%
14,CC(=O)Oc1ccccc1C(=O)[Se]CC(=O)Nc1cccc(C(F)(F)F)c1,-96.7% (active)
15,COc1ccc(NC(=O)c2sc3nc(C(C)C)ccc3c2N)cc1,43.2%
16,CC1=C(C(=O)OCc2ccccc2)C(c2c(O)cc(O)cc2O)n2c(nc3ccccc32)N1 (stereo not drawn),54.4%
17,N#Cc1ccc(/C=N/NC(=O)c2[nH]c3ccc(Br)cc3c2-c2ccccc2)o1,12.9%
18,CC1=C(C(=O)OC(C)C)C(c2cccc(O)c2)NC(=S)N1 (stereo not drawn),99.6%
19,COc1cc(-c2ccc(/C=N/NC(=O)c3[nH]c4ccc(Br)cc4c3-c3ccccc3)s2)cc(OC)c1OC,73.7%

row,SMILES,growth
1,COc1cc(/C=C/C(=O)c2nnn(-c3ccc(Cl)cc3)c2C)cc(OC)c1OC,10.1%
2,CC1=C(C(=O)OCc2ccccc2)C(c2ccc(-n3cncn3)cc2)n2c(nc3ccccc32)N1 (stereo not drawn),48.4%
3,COc1cc(-c2cc(-c3cccc(OCC(=O)O)c3)[nH]c(=O)c2C#N)cc(OC)c1OC,91.8%
4,CSc1ccc(C(=O)Nc2ccc3nn(/C(C#N)=C/c4ccccn4)nc3c2)cc1,-96.3% (active)
5,CSc1ccc(NC(=O)c2ccc3nn(/C(C#N)=C/c4ccccn4)nc3c2)cc1,-99% (active)
6,CC1CCCCN1CCCNC(=O)N/C(N)=N/c1nc2ccccc2s1 (stereo not drawn),46.1%
7,O=C(O)c1ccc(-c2ccc(/C=N/NC(=O)c3[nH]c4ccc(Br)cc4c3-c3ccccc3)s2)cc1,13.3%
8,CSc1ccccc1NC(=O)c1ccc2nnn(/C(C#N)=C/c3ccccn3)c2c1,-95.6% (active)
9,Clc1cccc(Cl)c1/C=C/c1cc(/C=C/c2ccc(Br)cc2)c2ccccc2n1,89.8%
10,C=C1CC[C@@H]2[C@]3(C)COC(c4cn[nH]c4-c4ccc(OC)cc4)O[C@@H]3CC[C@@]2(C)[C@@H]1C/C=C1/C(=O)OCC1O (stereo partly drawn),-59.8% (active)
11,CSc1ccc(C(=O)Nc2ccc3nnn(/C(C#N)=C/c4ccccn4)c3c2)cc1,-86.4% (active)
12,CC(=O)Nc1cccc(Nc2nccc(N[C@@H](C)c3ccccc3)n2)c1,16.6%
13,O=C(N/N=C/c1ccc(-c2ccc(O)cc2)s1)c1[nH]c2ccc(Br)cc2c1-c1ccccc1,12.3%
14,COc1cc(CNC(=O)/C=C/c2ccc3c(c2)OCO3)ccc1OCc1cn(-c2cccc(C(F)(F)F)c2)nn1,6.68% (active)
15,O=C(O)c1ccc(-c2ccc(/C=N/NC(=O)c3[nH]c4ccc(Br)cc4c3-c3ccccc3)o2)cc1,22.3%
16,CCCCOc1ccc(NC(=O)c2sc3nc(C)ccc3c2N)cc1,6.14% (active)
17,Cc1ccc2c(N)c(C(=O)Nc3ccc(-c4ccccc4)cc3)sc2n1,22.7%
18,COc1ccc2nc(Nc3cccc(NC(=O)c4ccc(CN5CCCN(C)CC5)c(C(F)(F)F)c4)c3)ccc2c1,-98.5% (active)
19,N#Cc1c(-c2cccnc2)cc(-c2ccc3ccccc3c2)[nH]c1=O,87.1%
